# Measurements taken from ChEMBL document CHEMBL1201862, “PubChem BioAssay data set” (2004).
# Measured potencies and affinities stand elsewhere.
# Test: A High Throughput Confirmatory Assay used to Identify Novel Compounds that Inhibit Mycobacterium Tuberculosis in the absence of Glycerol using Purified and Synthesized Compounds (5).
# Assay type: functional; call rule not given here
row,SMILES,IC90
1,CCCc1cc(C(N)=S)ccn1,> 100 µM (active)
2,Cc1[nH]c2ccccc2c1C(=O)COC(=O)c1ccc([N+](=O)[O-])s1,> 68.8 µM (active)
3,Cc1cc(Br)ccc1NC(=O)c1cnc(N2CCN(c3ccccn3)CC2)c2ccccc12,> 100 µM (active)
4,CNC(=O)CSc1nc2ccccc2c(=O)[nH]1,> 100 µM (active)
